Test results: the supplement of paper PMC6555819

Columns and labels:
Test in all cases: PBM binding z-score (relative to random genomic background probes); higher = stronger binding; sequences stand for … in GC…GCGATTGACAGCGTAGAATGAAGG
[1] = system: FXR:RXRa (NR concentration 270 nM, RXRa partner concentration 90 nM)
Summary of the method: (§1)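 Ligand-free nuclear receptor dimers were bound for 1 h to custom Agilent 4×180K protein-binding microarrays. Detection used antibodies against each partner (one per run). Binding z-scores rest on regression-normalized fluorescence, with random background probes as the reference.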

[2] = system: LXRa:RXRa (NR concentration 270 nM, RXRa partner concentration 90 nM)
Summary of the method: as §1

[3] = system: LXRa homodimer (NR concentration 270 nM)
Summary of the method: as §1

[4] = system: LXRb:RXRa (NR concentration 270 nM, RXRa partner concentration 90 nM)
Summary of the method: as §1

[5] = system: LXRb homodimer (NR concentration 270 nM)
Summary of the method: as §1

[6] = system: PPARa:RXRa (NR concentration 270 nM, RXRa partner concentration 90 nM)
Summary of the method: as §1

[7] = system: PPARg:RXRa (NR concentration 180 nM, RXRa partner concentration 90 nM)
Summary of the method: as §1

[8] = system: PPARg:RXRa 270nM:90nM, anti-RXR (NR concentration 270 nM, RXRa partner concentration 90 nM)
Summary of the method: as §1

[9] = system: PPARg:RXRa 30nM:10nM, anti-RXR (NR concentration 30 nM, RXRa partner concentration 10 nM)
Summary of the method: as §1

[10] = system: PPARg:RXRa 90nM:30nM, anti-RXR (NR concentration 90 nM, RXRa partner concentration 30 nM)
Summary of the method: as §1

[11] = system: PPARg:RXRa DBDmut IVT, anti-RXR (DBD mutation: RXRa K156A/R161A, NR concentration 270 nM, RXRa partner concentration 90 nM)
Summary of the method: as §1

[12] = system: PPARg:RXRa IVT, anti-PPARg (NR concentration 270 nM, RXRa partner concentration 90 nM)
Summary of the method: as §1

[13] = system: PPARg DBDmut:RXRa IVT, anti-PPARg (DBD mutation: PPARg1 K132A/R137A, NR concentration 270 nM, RXRa partner concentration 90 nM)
Summary of the method: as §1

[14] = system: PPARg DBDmut IVT, anti-PPARg (DBD mutation: PPARg1 K132A/R137A, NR concentration 270 nM)
Summary of the method: as §1

[15] = system: PPARg homodimer (NR concentration 180 nM)
Summary of the method: as §1

[16] = system: PXR:RXRa (NR concentration 270 nM, RXRa partner concentration 90 nM)
Summary of the method: as §1

[17] = system: PXR homodimer (NR concentration 270 nM)
Summary of the method: as §1

[18] = system: RARa:RXR (NR concentration 270 nM, RXRa partner concentration 90 nM)
Summary of the method: as §1

[19] = system: RARa homodimer (NR concentration 270 nM)
Summary of the method: as §1

[20] = system: RARb:RXRa (NR concentration 270 nM, RXRa partner concentration 90 nM)
Summary of the method: as §1

Sequence	PBM binding z-score [1]	PBM binding z-score [2]	PBM binding z-score [3]	PBM binding z-score [4]	PBM binding z-score [5]	PBM binding z-score [6]	PBM binding z-score [7]	PBM binding z-score [8]	PBM binding z-score [9]	PBM binding z-score [10]	PBM binding z-score [11]	PBM binding z-score [12]	PBM binding z-score [13]	PBM binding z-score [14]	PBM binding z-score [15]	PBM binding z-score [16]	PBM binding z-score [17]	PBM binding z-score [18]	PBM binding z-score [19]	PBM binding z-score [20]
AGAATGAGGTTAAGATCAGGGACACAGAATACAT	2.45	2.04	0.0815	1.81	0.324	3.55	2.54	2.39	0.988	1.85	3.45	3.13	1.64	0.953	1.01	1.54	0.664	2.14	1.57	2.23
CGAACGAGGGCATGCGTTGATAGCAAATGCCGAT	0.569	0.207	-0.45	0.0933	-0.834	1.12	0.923	0.579	-0.693	0.0948	2.51	1.72	-0.297	-0.501	0.165	0.344	-0.453	0.5	-0.165	1.95
TCTTGTAGTTCAAGCAGGTTAAGAAAGCCTGAGT	1.59	1.72	0.316	1.5	-0.0715	2.02	-0.535	1.65	2.53	1.94	1.37	0.625	-0.45	-0.0561	0.815	2.26	1.78	1.59	0.00762	2.3
CCTCGGAGGACAACAGGAGGTCAGAGCAGCCAGA	1.3	1.9	1.9	1.4	-0.432	2.01	0.586	0.217	-0.349	-0.371	-0.204	0.388	-0.931	-1.16	1.41	2.05	0.438	2.23	0.698	2.87
CGTCCAAGGTCAATGCTCGGTCAGTGAAAGCATT	5.98	5.55	2.7	4.04	0.788	5	3.34	3.99	1.61	2.79	3.28	3.36	-0.42	-0.828	2.78	3.93	0.774	5.12	0.202	5.11
AGTCAAAGTTCACTAGGTAATGTAAGATTCAGCT	4.99	4.85	2.91	3.07	0.939	4.58	7.06	6.01	3.43	5.25	2.34	4.44	1.59	2.13	2.35	4.01	2.75	3.26	1.29	4.78
CCGACTGGGGTAAAGGTTACCATACTCAGTACGA	1.25	1.37	-0.204	2.11	-0.702	5.22	11.1	9.31	8.82	10.7	3.8	5.39	0.251	0.0634	1.25	1.93	-0.316	3.23	0.475	2.02
AATACAGGGTCATGGTAGGCCAGAGTACGCACAG	7.24	6.51	2.02	4.67	1.09	6.07	6.85	6.13	2.87	4.97	2.45	4.41	2.48	1.13	3.31	4.8	0.859	5.21	1.28	4.25
TCATATAGGTAAAAGGTGAGAGTCGGTGTGGTAA	1.07	1.56	-0.0844	1.55	0.0234	4.75	8.85	8.5	7.77	10	5.3	4.91	2.38	1.33	1.91	1.43	0.171	2.43	1.17	1.77
AGAACGAGCGCAATGAGTTGATAGCACGGGTGGC	-0.384	-0.917	-0.672	-1.03	-0.728	-0.619	0.568	-0.754	-0.641	-0.779	-0.343	-0.563	0.051	-0.552	0.0308	-0.486	-0.247	-0.449	-0.49	-0.312
TAGCCTAGGTCAGAGCGGGCCAGTATACGCTATA	1.24	0.815	-0.692	0.501	-1.17	1.42	0.573	0.718	-0.359	0.201	0.635	1.65	-0.73	-0.204	0.133	0.376	-0.362	0.867	-1.12	2.85
CCTAGCAGGCCAATCTGGGTGACTCAAGGCTTGA	-0.438	-0.53	-0.891	-0.476	-0.85	1.26	0.507	0.524	-0.938	-0.00968	2.96	3.53	-0.721	-0.739	-0.0827	-0.581	-0.777	0.391	-0.515	0.0785
TCTGATAGGTCAGTTGGTCAGCTAACGAGCTGCC	2.27	2.12	0.378	1.59	0.846	2.67	1.19	2.4	2.52	2.3	2.34	2.26	-0.134	1.25	1.43	0.816	-0.173	1.01	-0.0552	3.63
CGAACTAGGTCAGAACAAGACAGTGAAGGATGAT	0.848	0.591	-0.0962	0.588	-0.311	3.32	5.7	4.3	2.01	3.41	7.36	7.43	2.55	1.93	1.19	0.244	0.276	0.614	0.172	2.85
